# From article PMC7819943, “Rice protein-binding microarrays: a tool to detect cis-acting elements near promoter regions in rice”
# In all, about 39,000 sequences were measured (“fluorescence intensity (a.u.)”: median about 4,300, highest 2% from about 39,000 on). Shown is part of a subset that was picked to be rich in the highest values.
# Target: T1, OsSMF1 (Oryza sativa, UniProt Q6ZLB0 1-436)
# T1 sequence: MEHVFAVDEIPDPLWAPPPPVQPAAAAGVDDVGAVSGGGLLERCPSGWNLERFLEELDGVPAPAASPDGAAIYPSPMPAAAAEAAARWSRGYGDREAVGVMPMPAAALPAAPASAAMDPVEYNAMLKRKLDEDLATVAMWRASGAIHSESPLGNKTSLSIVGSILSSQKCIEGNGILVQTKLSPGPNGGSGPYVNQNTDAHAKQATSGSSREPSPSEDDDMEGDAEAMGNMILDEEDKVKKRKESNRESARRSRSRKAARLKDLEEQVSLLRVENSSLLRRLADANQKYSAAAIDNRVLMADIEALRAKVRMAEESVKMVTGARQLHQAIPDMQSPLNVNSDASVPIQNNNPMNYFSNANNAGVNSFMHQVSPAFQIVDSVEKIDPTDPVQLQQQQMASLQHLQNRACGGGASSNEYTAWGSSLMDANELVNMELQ
# Assay: protein-binding microarray (RPBM); PBS, 2% BSA, 51.3 ng/ul salmon testes DNA, 50 uM zinc acetate, 200 nM TF, 25 C, 1 h; high values mean tight binding
# Details: protein: recombinant; tags: N-terminal polyhistidine and DsRed monomer fusion (pET32a); chain copies: 2; label: CyDye5-dUTP incorporated in the synthesized complementary strand; 3' TTTTT single-stranded linker to array surface; dsDNA, one strand shown
# Procedure, shortened: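 Transcription factors were made in E. coli BL21-CodonPlus as N-terminal fusions to a polyhistidine tag and DsRed, then purified on Ni–NTA. After primer extension with Cy5-dUTP and blocking with 2% BSA, a custom Agilent array was exposed for 1 h at 25 °C to 200 nM protein in PBS, 2% BSA, salmon testes DNA and 50 µM zinc acetate. Washed arrays were scanned on an Axon 4000B, and the binding signal is per-feature fluorescence intensity in arbitrary units.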
row,Sequence,binding signal
1,CATGTACACACCCACAGTCATCTGCTCATGTTTTCACGGTCGGAGTCACCTAGTGCAG,3630 fluorescence intensity (a.u.)
2,AAACGATGACTGTTAAATAGGGATTAAAAGGAAAGGATGGCGGAGTCACCTAGTGCAG,41200 fluorescence intensity (a.u.)
3,CGTGAGCGGGTGGTGGTGGTGATGGCGTTCGCGGTGGCGACGGAGTCACCTAGTGCAG,3520 fluorescence intensity (a.u.)
4,TTCTTCCTATATAAGCACAACACACGTCCTTACTTGTGTGCGGAGTCACCTAGTGCAG,5410 fluorescence intensity (a.u.)
5,GCTAGGTTCAACGTCATGCCTCATGTTGTCTATTGCTGTTCGGAGTCACCTAGTGCAG,4070 fluorescence intensity (a.u.)
6,GCCACGTAGGTGCCATGTGGCACCACGTCAGCAAAATTGCCGGAGTCACCTAGTGCAG,49100 fluorescence intensity (a.u.)
7,GCAACATAACCCATCCTAGATTGCTATATATTGGGACGAACGGAGTCACCTAGTGCAG,65500 fluorescence intensity (a.u.)
8,TCCCGATCGACGCGTGCATGGCGGCGAGCCTTCTGTCCCACGGAGTCACCTAGTGCAG,3330 fluorescence intensity (a.u.)
9,GTTGACATATGGATCCTGGTGTTATCGACTCAATGTAGAGCGGAGTCACCTAGTGCAG,5150 fluorescence intensity (a.u.)
10,AGTAATTAAAATTTAAGAGGCAAAATTACGTGTGAATTTGCGGAGTCACCTAGTGCAG,4130 fluorescence intensity (a.u.)
11,GGAAGCGGCTGCTGACAATGGGGATTAGATAGGCTAAGGGCGGAGTCACCTAGTGCAG,3700 fluorescence intensity (a.u.)
12,TCGACCCACCGTCTGCCACGTCAGCTTGCCGCCCACCAATCGGAGTCACCTAGTGCAG,28900 fluorescence intensity (a.u.)
13,CTCCTCCGCCGCCGCCGCTCCCAGCCTGCACGCCGGCCGCCGGAGTCACCTAGTGCAG,26200 fluorescence intensity (a.u.)
14,TTCTATAGAAGCTTTCTCTCTTAAAACTCTACCAAAATTTCGGAGTCACCTAGTGCAG,24000 fluorescence intensity (a.u.)
15,CGAGCCGCCTCCGCCACCGCCGCCTCCTTCCGACCAGCCGCGGAGTCACCTAGTGCAG,3530 fluorescence intensity (a.u.)
16,TAAGAAAACTACAGCTTTATTACTCAAACTTAATATTAACCGGAGTCACCTAGTGCAG,39800 fluorescence intensity (a.u.)
17,CCAATTCACTCCACCATACTGTTGGCACCTATGATAGAACCGGAGTCACCTAGTGCAG,3430 fluorescence intensity (a.u.)
18,CCAAGGTAAGATGAAGCAGCAGCATTTGCATTAAACTATCCGGAGTCACCTAGTGCAG,60100 fluorescence intensity (a.u.)
19,ACCAACGGCCCGAGTCCGACACACGTCTCACGCACGAGCACGGAGTCACCTAGTGCAG,3910 fluorescence intensity (a.u.)
20,TTTAGATGGCGGTTTTGGCTGACGTGGCACATATGTGGCTCGGAGTCACCTAGTGCAG,33100 fluorescence intensity (a.u.)

row,Sequence,binding signal
1,TACGTTGAATATTACCCTCTTGATGACTTGACTAATTTTACGGAGTCACCTAGTGCAG,3880 fluorescence intensity (a.u.)
2,GCAGAGTTCAGAATTTGTTCAGTTTAGGTGCTTCTGTAATCGGAGTCACCTAGTGCAG,55600 fluorescence intensity (a.u.)
3,CGCGGCACGGGGAGACGACACGTCGGATGGTTGGCAGGAGCGGAGTCACCTAGTGCAG,16400 fluorescence intensity (a.u.)
4,GATAGGCAAAGCTTCGAACTTTGGGCTGAAAACAAATTTTCGGAGTCACCTAGTGCAG,28400 fluorescence intensity (a.u.)
5,GTGTGGGGCCACGTCACAGTGGGCCCCATATGTCGGTGGGCGGAGTCACCTAGTGCAG,12700 fluorescence intensity (a.u.)
6,TCGTCGCCCACTGCCACCGCTGACGTCACCGCACTCTCGCCGGAGTCACCTAGTGCAG,30500 fluorescence intensity (a.u.)
7,GGTTTTGGAGAGCGGTTTCACTGACGTGGCAGTGTTGACCCGGAGTCACCTAGTGCAG,22900 fluorescence intensity (a.u.)
8,CGTGCGGCGGATCGTGGTGGACGCGAGCGGCGGCGGCGACCGGAGTCACCTAGTGCAG,3440 fluorescence intensity (a.u.)
9,TACTGCATGCGCAAAGAGTTAATCCGTGGGGCTCGTGGGACGGAGTCACCTAGTGCAG,45300 fluorescence intensity (a.u.)
10,GGCAGGACGGCAGGAGGCCTGTTCGCTTGAGGTGTCTAGCCGGAGTCACCTAGTGCAG,39800 fluorescence intensity (a.u.)
11,TGTGTTCTGCAATGCATAATTGCACCAGTTCTAGTACCTGCGGAGTCACCTAGTGCAG,45300 fluorescence intensity (a.u.)
12,AATTGGGATCAAAGCCTTCATGTTCATAGCAAATCAAGAGCGGAGTCACCTAGTGCAG,45900 fluorescence intensity (a.u.)
13,CCTCCTTTTCTTCTCCACGTATACAATCAGTCTAGTTGGACGGAGTCACCTAGTGCAG,5040 fluorescence intensity (a.u.)
14,CTAATTGAAATCACAAATGCTGAGTTGCTGACATGCACCACGGAGTCACCTAGTGCAG,4570 fluorescence intensity (a.u.)
15,TATATATATATATATATATAAAGTGTATGACATGTGATCACGGAGTCACCTAGTGCAG,3970 fluorescence intensity (a.u.)
16,GCCGCACCGGTCGGTTTCAGCGCGTGTGACACGCAGATTCCGGAGTCACCTAGTGCAG,3500 fluorescence intensity (a.u.)
17,TTTAATTCAAATGCCAGCTAAGCGCTACGTCAACCCTACACGGAGTCACCTAGTGCAG,15500 fluorescence intensity (a.u.)
18,GAGCAGCCAGCTCGCCAAGCCTAGCCATTCTTGATCTCTTCGGAGTCACCTAGTGCAG,3280 fluorescence intensity (a.u.)
19,CAACATTAGCAATTAAAATTGCGGGTTATTTGTAAAAGTCCGGAGTCACCTAGTGCAG,32000 fluorescence intensity (a.u.)
20,GCTTTGGAACTCCTTTAGATTATAATCCAACTCAATTCAACGGAGTCACCTAGTGCAG,4590 fluorescence intensity (a.u.)

row,Sequence,binding signal
1,ACGGAGAAGTCCCGAGACCGGCGCCGCCAGGACCGCCACCCGGAGTCACCTAGTGCAG,44400 fluorescence intensity (a.u.)
2,GAGCGCGGAAGCCGGCGGCGGCCGTACGTGTTCGGCCGGCCGGAGTCACCTAGTGCAG,3410 fluorescence intensity (a.u.)
3,GAGGTGGGGTGGCTTAGTGACCTCGTGTCGTAGATTGGATCGGAGTCACCTAGTGCAG,4900 fluorescence intensity (a.u.)
4,CATATGCCATCTAATCATCCTTGTCTGATGTCATTTATTCCGGAGTCACCTAGTGCAG,5870 fluorescence intensity (a.u.)
5,ACTGTTATTCCTACAGGCCAAAGCTGACCTAACCAATTCACGGAGTCACCTAGTGCAG,46800 fluorescence intensity (a.u.)
6,CCAAAATGAGTTGAAATGAATTTTGTATGCATTTTATAAACGGAGTCACCTAGTGCAG,6000 fluorescence intensity (a.u.)
7,GCACCAGCGGTCCTCAAACTTGTAAGGGTGTGTCATCTAGCGGAGTCACCTAGTGCAG,3660 fluorescence intensity (a.u.)
8,ACCTTGAGTTTGAGTGCGATTCCTCCCTTCTTTCGGTCACCGGAGTCACCTAGTGCAG,21100 fluorescence intensity (a.u.)
9,AAGATCATCACAATTCATCACTCACAACCACATCACATCCCGGAGTCACCTAGTGCAG,3260 fluorescence intensity (a.u.)
10,GAGCTCCGCCAGTACGAGTACAGACCCAGCTTCGCCGGCGCGGAGTCACCTAGTGCAG,3580 fluorescence intensity (a.u.)
11,ATGAAAGGGAATGTGTGGTGGAGGAGGTGGCTGAGAGATTCGGAGTCACCTAGTGCAG,3340 fluorescence intensity (a.u.)
12,TTGGACAAATCATTTGGCAAAATTTCAAAGTTTTGAATCTCGGAGTCACCTAGTGCAG,28600 fluorescence intensity (a.u.)
13,GTATGGGTTCGAGGAGTGATGTGGTGATGGGCAAACCCATCGGAGTCACCTAGTGCAG,3300 fluorescence intensity (a.u.)
14,ATGATGAGTAGGAGTTTGTGCAGGTGGACGGCGGTGGTGGCGGAGTCACCTAGTGCAG,3180 fluorescence intensity (a.u.)
15,AGTTGATAAATTTCAGAAAATTTTGATGACAAAGCAAAGCCGGAGTCACCTAGTGCAG,5580 fluorescence intensity (a.u.)
16,GGGCTCCCTCCACCGCCGCCTCCGCCACCGCCTCGCCGCCCGGAGTCACCTAGTGCAG,3150 fluorescence intensity (a.u.)
17,TACGAATTATGTAATTTGTTTTGTTATTAGTGTACATCTACGGAGTCACCTAGTGCAG,4070 fluorescence intensity (a.u.)
18,CAAGGGAGCTGGTAACACTCATCATTTCCGTTCTTCAAATCGGAGTCACCTAGTGCAG,3250 fluorescence intensity (a.u.)
19,CCTTCCGTTCGACGCGACACGCGAGTCATTGCTGCCACCACGGAGTCACCTAGTGCAG,3680 fluorescence intensity (a.u.)
